Results on 47 compounds are retold here after PubChem BioAssay (EPA / NIEHS).

Results filed as inconclusive are left out. Active and inactive are the calls of the source. The calls were made as follows, unless noted: active = hit-call score of the fitted dose curve at least 0.9, where 1 is the maximum; inconclusive = response in the unintended direction; inactive = score below 0.9.

What is called AC50 is the midpoint of the concentration-response curve, whichever way the signal moves.

The nature of assay [1]: STM_H9_OrnithineISnorm_perc: Stemina devTOX quickPredict H9 human embryonic stem cell (hESC)-based Assay for Ornithine (ORN) Metabolite Biomarker, Normalized (AID 2283712; active = hit-call score of the fitted dose curve at least 0.9, where 1 is the maximum; inactive = score below 0.9;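 also: ornithine released into spent medium during last day measured by mass spectrometry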). In outline:
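UPLC-HRMS readout: endogenous ornithine EIC area / 13C-ORN internal standard, then % of 0.1% DMSO median. H9 hESCs (pluripotent), 72h exposure, re-dosed with fresh media q24h; last 24-h spent media, deproteinized in 40% acetonitrile.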

Assay [2] in a line: STM_H9_OrnCyssISnorm_ratio: Stemina devTOX quickPredict H9 human embryonic stem cell (hESC)-based Assay for Ornithine (ORN):Cystine (CYSS) Ratio (AID 2283714). The procedure, abridged:
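Ratio of internal-standard-normalized ornithine to cystine, measured by UPLC-HRMS in spent media from the last 24 h. H9 cells kept pluripotent, dosed 72 h with daily media and compound renewal; DMSO 0.1% serves as baseline.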

Assay [3] can be described thus: CEETOX_H295R_MTT_cell_viability: Viability Assessment in the CeeTox HT-H295R MTT Assay (AID 2283718; active = hit-call score of the fitted dose curve at least 0.9, where 1 is the maximum; inactive = score below 0.9;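 as to AC50: curve fitted both ways so AC50 may mark viability loss or gain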). In outline:
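MTT reduction (0.5 mg/ml, 4 h at 37 C; absorbance at 570 and 650 nm) gave viability as background-corrected percent change versus controls. H295R cells had 48 h forskolin (10 uM) prestimulation, then 48 h chemical exposure at 0.1% DMSO.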

A short description of assay [4]: Tanguay_ZF_120hpf_ActivityScore_legacy: (Legacy) Oregon State University Tanguay Lab 120 Hour Post-fertilization zebrafish Assay Score for Activity (AID 2283742).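 As to AC50: dechorionated Tropical 5D wild-type zebrafish embryos held singly per well.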 In outline:
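Binary scoring of mortality and morphology by brightfield at 24 and 120 hpf, summarised into one activity score from 18 components relative to DMSO. Wild-type Tropical 5D zebrafish, chorion removed at 4 hpf, static exposure 6–120 hpf, 28 °C.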

The subject of assay [5] is Thyroperoxidase (TPO), gene 445522. Put plainly: CCTE_Simmons_GUA_TPO: CCTE's Guaiacol Assay for Thyroperoxidase (TPO) Inhibition, Simmons Lab (AID 2283750). The procedure, abridged:
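Porcine thyroid microsomes (25 ug) in 200mM potassium phosphate, preincubated 30 s at 37C with compound (8 concentrations, 5 nM–87.5 uM) and 35mM guaiacol; 1mM H2O2 starts reaction. Absorbance change at 450nm over first 80 s; loss of signal versus DMSO, three replicates.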

Assay [6] can be described thus: ArunA_CellTiter_hNC: Viability Assessment in the ArunA Biomedical's Oris Neural Crest (hNC) Cell Migration Assay (AID 2283752). In outline: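 hNC cells (H9 ESC-derived), 60,000/well, Matrigel, LIF + bFGF medium; 16 h 37C attachment; 72 h compound in test medium; CellTiter Aqueous One read-out; loss-of-signal vs DMSO baseline.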
The nature of assay [7]: ArunA_CellTiter_hNP: Viability Assessment in the ArunA Biomedical's Oris Neural Crest (hNC) Cell Migration Assay (AID 2283753). The procedure, abridged:
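Viability read with CellTiter 96 Aqueous One after 72 h chemical exposure of human hNP1 neuroprogenitors, which were plated on Matrigel in LIF/bFGF medium 16 h beforehand. Endpoint fitted in positive direction relative to DMSO.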

Assay [8] in a line: ArunA_Migration_hNP: ArunA Biomedical's Oris Neuroprogenitor (hNP) Cell Migration Assay (AID 2283754). In outline:
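Readout is calcein-AM fluorescence (ex494/em517) of cells migrating into the detection zone, relative to DMSO. hNP1 cells (H9-derived) grown on Matrigel behind stoppers 16 h, then stoppers pulled and chemical applied 72 h; cytochalasin D as control.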

A short description of assay [9]: ArunA_Migration_hNC: ArunA Biomedical's Oris Neural Crest (hNC) Cell Migration Assay (AID 2283755). In outline: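 Calcein-AM fluorescence (ex494 nm/em 517 nm) in the stopper-defined detection zone quantifies migration of hNC cells after 72 h chemical exposure; 60,000 cells/well plated on Matrigel with LIF and bFGF, 16 h pre-incubation. DMSO baseline.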
The nature of assay [10]: ArunA_NOG_NucleusCount: ArunA Biomedical's Neurite Outgrowth (NOG) Assay for Nucleus Count (AID 2283756). The procedure, abridged: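 Viable neuron count, from Hoechst nuclei passing size and intensity gates, imaged at 20x on differentiated H9-derived human neurons. Exposure lasted 48 h from seeding; activity was scored relative to DMSO.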

`CCCCOC(=O)c1ccccc1C(=O)OCc1ccccc1`: the outcome in [1], in [3] and in assay [4] was inactive. Also, in assay [2], the AC50 was 34.6 µM (active).
With `OCCCBr`, the result in [1], in [2] and in [4] was inactive.
`O=[N+]([O-])c1ccc(Oc2ccc(Cl)cc2Cl)cc1`: the AC50 in assay [1] is 68.7 µM (active); in [2], 50 µM (active). The result in assay [4] was inactive.
With `[Cl-].[Cl-].[Hg+2]`, the AC50 in [1] was 1.34 µM (active); in assay [2] it was 0.995 µM (active); in assay [4], 4.32 µM (active); in assay [5], 389 µM (active).
Regarding `Brc1ccc(Oc2ccccc2)cc1`, the outcome in assay [1], in assay [2], in assay [3] and in [4] was inactive.
With `COC(=O)Nc1nc2ccccc2[nH]1`, the outcome in [1] and in assay [4] was inactive. Besides, the AC50 in [2] is 6.5 µM (active).
Turning to `CCCCCCCCn1sccc1=O`, the figures for the AC50 in assay [1], in [2] and in assay [4] were 43 µM (active), 22.4 µM (active) and 3.42 µM (active), respectively.
As to `CN(C)C(=O)Nc1ccc(Cl)cc1`, the outcome in [1], in assay [2] and in assay [4] was inactive.
As for `CCCCCCCCCCCCCN1CC(C)OC(C)C1` (stereo unspecified), the result in assay [1], in [3] and in assay [4] was inactive. Also, the AC50 in assay [2] is 2.62 µM (active).
`Oc1ccc2ccc3cccc4ccc1c2c34`: the result in assay [1], in [2], in assay [3] and in assay [10] was inactive. Also, the AC50 in assay [4] was 47.4 µM (active); in assay [6] it was 14.7 µM (active); in [7], 25.8 µM (active); in assay [8], 50 µM (active); in assay [9] it was 13.9 µM (active).
As to `Cc1ccc(N)cc1`, the results for the AC50 in assay [1] and in assay [2] were 61.2 µM (active) and 30.4 µM (active), respectively. Moreover, the compound was called inactive in assay [4].
For the compound `Cc1cccc(N)c1N`, the AC50 was 76.4 µM (active) in assay [1], 74.5 µM (active) in assay [2], 1.07 µM (active) in [3] and 44.5 µM (active) in [4].
On to `CNC(=O)Oc1cccc2c1OC(C)(C)C2`, for which the result in assay [1], in assay [2] and in [4] was inactive. Moreover, in assay [3], the AC50 was 1.52 µM (active).
In the case of `ClC1=C(Cl)[C@]2(Cl)[C@H]3[C@H]([C@@H]4C=C[C@H]3C4)[C@@]1(Cl)C2(Cl)Cl`, the outcome in [1] and in [4] was inactive.
Consider `C[N+](C)(C)CC1CO1` (stereo unspecified), for which the AC50 was 21 µM (active) in assay [1] and 16.5 µM (active) in assay [2]. In addition, the compound was classed as inactive in assay [4].
For the compound `Clc1ccc(C(c2ccc(Cl)cc2)C(Cl)Cl)cc1`, the outcome in assay [1], in assay [2] and in assay [4] was inactive.
`CCN(CC)N=O`: the outcome in assay [1] and in assay [4] was inactive.
Take `N#CC(Br)Br`: in assay [4], the compound was classed as inactive.
`[As]#[In]`: the compound was called inactive in [3] and in assay [4].
Regarding `Nc1ccc([N+](=O)[O-])cc1`, the outcome in [4] was inactive.
Take `CC(C)N(Cc1ccccc1)C(=O)C(C)(C)C`: the call in assay [3] and in assay [4] was inactive.
Consider `CCNS(=O)(=O)C(F)(F)C(F)(F)C(F)(F)C(F)(F)C(F)(F)C(F)(F)C(F)(F)C(F)(F)F`, for which, in assay [4], the AC50 was 31.2 µM (active).
As to `O=C1CCCO1`, the result in assay [1] and in assay [4] was inactive.
Consider `c1ccc2c(c1)-c1cccc3cccc-2c13`, for which the result in assay [3] and in assay [4] was inactive.
On to `C[C@]12C=CC3=C4CCC(=O)C=C4CC[C@H]3[C@@H]1CC[C@@H]2O`, for which the result in assay [3] was inactive. In assay [4], the AC50 is 118 µM (active).
For the compound `O=C(Nc1ccccc1)c1ccccc1I`, the result in assay [3] was inactive. Also, the AC50 in assay [4] was 11.6 µM (active).
With `Cc1ccc(N=C=O)cc1N=C=O`, the outcome in [3] and in assay [4] was inactive.
Turning to `Nc1ccc(Cc2ccc(N)cc2)cc1`, the figures for the AC50 in [3] and in [5] were 2.04 µM (active) and 0.352 µM (active), respectively. Also, the outcome in assay [4] was inactive.
Take `OCCOCCO`: the compound was classed as inactive in assay [4].
For `CCC(C)c1ccc(O)cc1` (stereo unspecified), the outcome in [3] and in assay [4] was inactive.
As to `C=CCc1ccc2c(c1)OCO2`, the call in assay [3] and in [4] was inactive.
Regarding `Nc1ccc(Cl)cc1N`, the compound was classed as inactive in assay [3]. Moreover, the AC50 in [4] was 44.8 µM (active).
As to `CCCCC(CC)COC(=O)c1ccc(C(=O)OCC(CC)CCCC)c(C(=O)OCC(CC)CCCC)c1` (stereo unspecified), the result in [4] was inactive.
In the case of `CCOc1cccc(C2(N3CCN(c4ccccc4)CC3)CCC(C)CC2)c1` (stereo unspecified), the result in assay [3] and in assay [4] was inactive.
As to `ClCCOCCCl`, in [4], the compound was classed as inactive.
As for `Nc1ccc(N=Nc2ccccc2)cc1`, the outcome in assay [3] and in assay [4] was inactive.
For the compound `CC(C)(C)OOC(=O)c1ccccc1`, the call in assay [4] was inactive.
As to `CCCSC(=O)N(CCC)CCC`, the compound was classed as inactive in [4].
Regarding `Clc1ccc(Cl)c(Cl)c1`, the outcome in [1], in assay [4], in assay [6], in assay [8] and in [10] was inactive.
As to `Cc1cc(N=Nc2ccccc2C)ccc1N`, in assay [3], the compound was called inactive. The AC50 in assay [4] is 33.3 µM (active).
For the compound `CC(C)(O)c1cnn2c(-c3ccc(F)c(-c4c(F)cccc4C#N)c3)cnc2n1`, the outcome in assay [3] and in assay [4] was inactive.
For `CCOC(=O)[C@]1(c2ccccc2)Oc2ccccc2[C@@H]1N`, the call in assay [3] and in assay [4] was inactive.
As to `c1ccc(N=Nc2ccccc2)cc1`, the compound was classed as inactive in assay [3] and in assay [4].
On to `Clc1ccc(C(c2ccc(Cl)cc2)C(Cl)(Cl)Cl)cc1`, for which the outcome in assay [1] and in [4] was inactive.
As to `COP(=S)(OC)SCN1C(=O)c2ccccc2C1=O`, the outcome in [3], in [4] and in assay [5] was inactive.
In the case of `CN(C)c1ccccc1`, in assay [5], the AC50 was 23.7 µM (active).
Regarding `CN(C)[C@@H]1C(=O)C(C(N)=O)=C(O)[C@@]2(O)C(=O)C3=C(O)c4c(O)cccc4[C@@](C)(O)[C@H]3C[C@@H]12`, in assay [5], the AC50 was 117 µM (active).
